# ELG1 DNA repair – qHTS screen for small molecules that inhibit ELG1-dependent DNA repair in human embryonic kidney (HEK293T) cells expressing luciferase-tagged ELG1; HEK293T ELG1-luciferase reporter, luminescence, 16 h; DNA damage induced by 5-fluorouridine; Potency, µM (highest dose often 46.1 µM), actives largely listed as inhibitors; 330,000 compounds, 2.3% hits; AID 504467, 2011; further: nearly all actives have a fitted effect of over 55% in size
#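 HEK293T cells expressing luciferase-tagged ELG1 (2,000/well) received 5-Fluorouridine plus compound or DMSO for 16 hr at 37 °C. Luciferase was read by ONE-Glo luminescence after 30 min at room temperature.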
# HT1080-NT tox – qHTS for induction of synthetic lethality in tumor cells producing 2HG: qHTS for the HT-1080-NT fibrosarcoma cell line; HT-1080-NT fibrosarcoma viability, CellTiter-Glo ATP luminescence, 48 h; Potency, µM (doses to about 46.1 µM), actives largely listed as cytotoxic; 360,000 compounds, 1.6% hits; AID 686970, 2013;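 further: NT is the 2HG producing partner of a matched IDH1 knockdown line; nearly all actives have a fitted effect of over 55% in size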
#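 HT-1080-NT fibrosarcoma cells (2HG-overproducing), 750 cells/well in RPMI with 5% FBS, dosed after 2 h and incubated 48 h at 37C. CellTiter-Glo luminescence normalized to DMSO and no-cell wells; concentration-response curves fitted and classed.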
# HT1080 IDH1KD tx – qHTS for induction of synthetic lethality in tumor cells producing 2HG: qHTS for the HT-1080-IDH1KD cell line. HT-1080 IDH1 knockdown viability, ATP luminescence, 48 h. Potency, µM (series often up to 46.1 µM), usual class: cytotoxic. 360,000 compounds, 2% hits. AID 686971, 2013
#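 Cytotoxicity counter-line: IDH1KD HT-1080, 48 h, CellTiter-Glo. Curves classed by r2, magnitude and activity.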
# IL-1B inflam inh – qHTS for Inhibitors of Inflammasome Signaling: IL-1-beta AlphaLISA Primary Screen; THP-1 LPS/ATP IL-1B secretion, AlphaLISA, 16 h; stronger effect = lower value; activity change, % at 57.5 µM; 360,000 compounds, 4.7% hits; AID 743279, 2014; in the data active means activity change below about -50%; inconclusive means mostly about -30% to -49%
#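 THP-1 cells pretreated 1 hr with compounds (up to 57.5 uM final), then stimulated with LPS (250 ng/mL final) plus ATP (1.25 mM final); secreted IL-1B measured by AlphaLISA after 16 hr, decreased signal indicating inhibition.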
# DT40 TDP1 CPT – qHTS for Inhibitors of human tyrosyl-DNA phosphodiesterase 1 (TDP1): qHTS in cells in presence of CPT | chicken DT40 Tdp1-/-;hTDP1 cells + 20 nM CPT, ATP luminescence, 48 h | Potency, µM (top dose mostly 46.2 µM), actives largely listed as inhibitors | 420,000 compounds, 12% hits | AID 686979, 2013; further: nearly all actives have a fitted effect of over 55% in size
#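 Cell growth measured by CellTiter-Glo luminescence after a minimum 48 h, 37 C compound exposure with 20 nM CPT in Tdp1-knockout DT40 cells stably expressing hTDP1, seeded 400/well; qHTS titration format.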
# DT40 TDP1 no CPT – qHTS for Inhibitors of human tyrosyl-DNA phosphodiesterase 1 (TDP1): qHTS in cells in absence of CPT. DT40 Tdp1-/- hTDP1 cells, no CPT, ATP luminescence, 48 h. Potency, µM (highest dose often 46.2 µM), usual class: inhibitors. 420,000 compounds, 15% hits. AID 686978, 2013; further: nearly all actives have a fitted effect of over 55% in size
#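 DT40 Tdp1-/-;hTDP1 cells, no CPT (DMSO vehicle only), 400 cells/well; compounds pin-transferred; ≥48 hr, 37 °C; CellTiter-Glo 30 min RT dark, luminescence read.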
# Numbers stand for hits; 0 = inactive; ? = inconclusive; - = not tested or not shown; [ ] = another dose, or the depositor's remark. This is a sample that favours compounds with a hit; in the whole collection about 19% have one here. Unless noted, the call rests on the fitted dose curve; in most records, active means well fitted curve in the direction sought with a large enough effect; inconclusive means small, poorly fitted or top-dose-only effect, or another doubt; inactive means no such curve, though single readings can be large; an effect the other way counts as inactive or inconclusive.
SMILES,ELG1 DNA repair,HT1080-NT tox,HT1080 IDH1KD tx,IL-1B inflam inh,DT40 TDP1 CPT,DT40 TDP1 no CPT
COc1ccc(NCC(=O)Nc2cccc(C(F)(F)F)c2)cc1S(=O)(=O)N1CCOCC1,?,0,0,0,?,?
C[C@@H]1[C@H](c2ccccc2)OCCS(=O)(=O)N1Cc1ccccc1,-,-,-,-,0,0
Cc1ccc([C@H]2C[C@H](O)[C@@H](n3cc(-c4ccc(F)cc4)nn3)CN2CC2CCCCC2)cc1,-,0,0,0,0,0
Cc1cc(S(=O)(=O)N2CCN(c3ccccc3F)CC2)ccc1-n1cnnn1,0,0,0,-53,?,?
S=C(NCc1ccco1)NCC1CCCO1 (stereo unspecified),0,0,0,0,0,0
Cc1ccc(S(=O)(=O)Nc2ccc3c(c2)nc(CCN2CCOCC2)n3C)cc1,0,0,0,?,0,0
CCCCn1c(=O)[nH]c(=O)c2c1nc(-c1ccsc1)n2Cc1ccccc1,18µM,?,0,0,?,29µM
O=C(Nc1ccc([N+](=O)[O-])cc1)N1CCc2ccccc2C1,?,0,12µM,-90,0,?
COC(=O)[C@H](C)NS(=O)(=O)C1CC1,-,-,-,-,0,0
CC1CCc2c(sc(NC(=O)Cn3nnc(-c4ccc(C(F)(F)F)cc4)n3)c2C#N)C1 (stereo unspecified),-,-,-,-,0,0
CC(C)(C)C1CCC(=NNC(=O)c2ccco2)CC1 (stereo unspecified),?,0,0,0,0,0
O=C(NCc1ccco1)c1cc(-c2ccncc2)nc2ccccc12,?,0,0,0,0,0
COc1ccc2[nH]c3c(c2c1)CCN1C(=O)C(CC(=O)NC/C=C(\C)CCC=C(C)C)C[C@H](C(=O)N(C(C)C)C(C)C)[C@@]31C (stereo partly specified),0,?,?,-64,?,18µM
CCOc1cc(CN2CCN(c3cccc(C(F)(F)F)c3)CC2)ccc1O,?,0,?,0,16.4µM,16.4µM
COc1ccccc1CC(Cc1nc2ccccc2[nH]1)c1nc2ccccc2[nH]1 (stereo unspecified),0,0,?,0,?,30µM
CC(C)(C)OC(=O)N(Cc1ccccc1)Cc1ccccc1OCc1cccc(NC(=O)C2CC2)c1,-,0,?,0,?,?
CCc1noc(C)c1C(=O)NCCN1C(=O)S/C(=C\c2ccccc2F)C1=O,-,0,0,0,18µM,18µM
CC1=Nc2ccccc2N=C(NC(=O)c2ccccc2)C1c1ccc(Cl)cc1 (stereo unspecified),?,0,0,-58,?,21µM
CCOc1ccc(S(=O)(=O)n2nnc3ccccc32)cc1C,0,0,0,0,0,0
Cc1ccc2nc(CSc3nnc(NC(=O)c4ccc(C(C)(C)C)cc4)s3)cc(=O)n2c1,-,-,-,-,0,0
O=C(Nc1cccn(Cc2c(Cl)cccc2Cl)c1=O)c1ccccc1Cl,0,0,0,?,?,?
O=C(CCSc1ccc(Cl)cc1)N1CCN(c2ncccn2)CC1,?,0,0,0,13µM,?
CC1=Nc2cc(C(=O)O)ccc2Sc2ccc(Br)cc21,0,0,0,0,0,0
CCc1ccc(-c2csc(NC(=O)c3cccnc3)n2)cc1,0,0,?,0,?,16µM
COc1ccccc1Oc1nc2c(C)cccn2c(=O)c1/C=C(\C#N)c1nc2ccccc2[nH]1,-,-,-,-,0,0
SMILES,ELG1 DNA repair,HT1080-NT tox,HT1080 IDH1KD tx,IL-1B inflam inh,DT40 TDP1 CPT,DT40 TDP1 no CPT
S=C(NC1CCCCC1)NC1CC2CCC(C1)N2Cc1ccccc1 (stereo unspecified),0,0,0,0,?,18µM
CN(C)CCN(C)C1CN(Cc2ccc([N+](=O)[O-])cc2)S(=O)(=O)C1 (stereo unspecified),-,0,0,0,0,0
CC(C)C[C@H]1CNC(=S)N1CC1CCCN1C[C@H](Cc1ccc(O)cc1)N1C[C@H](Cc2ccccc2)N(CC2CCCCC2)C1=S (stereo partly specified),-,?,0,-54,5.8µM,5.8µM
Cc1cc(N=Cc2c(O)n(-c3cccc(C(F)(F)F)c3)c(=O)c3ccccc23)no1,9.2µM,0,0,0,18µM,23µM
N#C/C(=C\c1ccc(N2CCOCC2)o1)c1nc2ccccc2[nH]1,?,?,?,0,?,23µM
CC(C)Oc1ccc(CNC(=O)c2cccc(NC(=O)c3nsc4ccccc34)c2)cc1,-,-,-,-,4.6µM,9.2µM
FC(F)(F)COc1nc(OCC(F)(F)F)nc(N2CCN(c3ccccc3)CC2)n1,23.1µM,0,0,-53.5,0,?
CCNc1ncc2nc(C)c(=O)n(C[C@H]3CCCO3)c2n1,-,-,-,-,?,0
COc1ccc(N2CCN(C(=O)COC(=O)CSc3ccccc3)CC2)cc1,0,0,0,0,0,0
CC(C)c1nc2ccccn2c1NC1CCCCC1,0,0,0,0,0,?
O=C(N/N=C/c1ccc(Cl)c([N+](=O)[O-])c1)C1CC1,0,0,0,-50,0,0
CCC(=O)c1cc(F)c(N2CCN(C(=O)Cc3ccccc3)CC2)cc1C,?,0,0,0,20.6µM,14.6µM
COc1ccc(NC(=O)N2CCCC3(CCN(C(=O)c4cnccn4)CC3)C2)cc1,-,-,-,-,0,0
COC(=O)c1sc2cccc(F)c2c1S(=O)(=O)Nc1ccc(C)cc1Cl,-,-,-,-,0,0
O=C(OC1C[C@@H]2CC3C[C@H](C1)N2CC3=O)c1c[nH]c2ccccc12 (stereo partly specified),-,-,-,-,?,21.1µM
NC1=NC[C@H](c2ccccc2)N1CC1CCCCC1,-,0,0,-54,13µM,16µM
COc1ccc(Nc2nc3cc(C)ccc3cc2C#N)c(OC)c1,0,0,?,0,1.2µM,0.029µM
CCCCNC(=O)C1(C)CCC(=O)N1CCCn1ccnc1 (stereo unspecified),-,0,0,0,0,0
CC(C)(C)OC(=O)n1cccc1/C=C1\c2ccccc2C(=O)N1c1ccccc1,-,0,0,0,21µM,?
O=C(Nc1ccc(F)c(Cl)c1)c1ccc2sc([C@H]3C[C@H](O)[C@@H](CO)O3)nc2c1,-,0,?,0,18µM,21µM

# Bioassay records from PubChem BioAssay.
